Data on 36 molecules can be found in PubChem BioAssay (NCATS).

The nature of assay [1]: Confirmatory screen GU Rhodamine qHTS for Zika virus inhibitors qHTS (AID 1347157). Note: nearly all actives have a fitted effect of over 70% in size. Note: potency is the fitted concentration of half-maximal effect. A digest of the protocol:
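Percent inhibition derives from the 15-min fluorescence change (ex 480, em 540 nm), normalized to no-enzyme and no-inhibitor wells. Reactions contained 25 nM NS2B-NS3 complex and 1.5 microM substrate in 10 mM Tris-HCl pH 8.0.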
A general note: Quantitative high-throughput screening tests each substance at several concentrations.

Assay [2] in a line: Tertiary RLuc qRT-PCR qHTS assay for Zika virus inhibitors (AID 1347169). Note: top concentration of the series differs between compounds; nearly all actives have a fitted effect of over 55% in size. A digest of the protocol: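 Inhibition of ZIKV-RLuc replication in Vero cells, read as Renilla luminescence 1-1.5 hrs after live-cell substrate addition, following 48-72 hrs infection at MOI 1-2 in presence of compound.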
For orientation: Real-time PCR tracks product formation cycle by cycle.

Assay [3] in a line: U-118MG Cancer Cell Toxicity qHTS against the NCATS CANVASS Library (AID 1347351). A digest of the protocol: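 ATP content after 72 h treatment, detected by CellTiter-Glo luminescence (15min room-temperature development), reflects cell viability. Wells contained 1000 cells and received compounds at 11 concentrations.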
Assay [4] can be described thus: COV-362 Cancer Cell Toxicity qHTS against the NCATS CANVASS Library (AID 1347352). Note: series mostly up to about 38 µM. A digest of the protocol:
(§1)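 1000 cells/well, 4 h pre-incubation 37 °C/5% CO2; 11-pnt titration; 72 h; CellTiter-Glo 15 min RT, luminescence.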

Assay [5] in a line: A2780 Cisplatin Sensitive Ovarian Cancer Cell Toxicity qHTS against the NCATS CANVASS Library (AID 1347353). Note: nearly all actives have a fitted effect of over 60% in size. In a few lines: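 750 cells/well, 4 h settle; 11-pt cpd titration; 72 h, 37 °C, 5% CO2; ATPLite 10 min RT; luminescence read.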
The nature of assay [6]: UWB1.289-WTBRCA1 Cancer Cell Toxicity qHTS against the NCATS CANVASS Library (AID 1347354). A digest of the protocol: as §1
A short description of assay [7]: KB-8-5-11 Cancer Cell Toxicity qHTS against the NCATS CANVASS Library (AID 1347364). Note: nearly all actives have a fitted effect of over 75% in size. A digest of the protocol:
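CellTiter-Glo luminescence after 72 h exposure; 500 KB-8-5-11 cells/well, DMEM/10% FBS, 37C, 5% CO2; compounds in 11-pt qHTS. Follow-up confirmation included medium with 1uM tariquidar.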

The nature of assay [8]: SDT Cancer Cell Toxicity qHTS against the NCATS CANVASS Library (AID 1347365). Note: nearly all actives have a fitted effect of over 60% in size. A digest of the protocol:
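Luminescent ATP read-out (CellTiterGlo) after 72 hr compound exposure of dog glioma SDT cells, 500 per well. Eleven-point titrations; bortezomib titration run alongside as control.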

A short description of assay [9]: KB-3-1 Cancer Cell Toxicity qHTS against the NCATS CANVASS Library (AID 1347366). Note: nearly all actives have a fitted effect of over 75% in size. A digest of the protocol: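 Cytotoxicity toward KB-3-1 cells (500/well, DMEM + 10% FBS) was scored by CellTiter-Glo luminescence following 72 hr exposure at 37C, with bortezomib titrated as control.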
A short description of assay [10]: G06 Cancer Cell Toxicity qHTS against the NCATS CANVASS Library (AID 1347368). Note: series mostly up to about 46 µM; nearly all actives have a fitted effect of over 60% in size. A digest of the protocol:
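ATP luminescence (CellTiterGlo) readout of cytotoxicity. Canine G06 glioma cells, 500/well, 72 hr incubation at 37C with compounds; bortezomib titration served as control.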

Assay [11] is described as follows: MCF7 Cancer Cell Toxicity qHTS against the NCATS CANVASS Library (AID 1347369). In a few lines:
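This 72 hr qHTS scored MCF7 viability by CellTiterGlo luminescence, with 500 cells/well; bortezomib titration ran as control.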

In assay [12] the target is Nuclear receptor subfamily 1 group I member 3 (Homo sapiens) (UniProt Q14994). Put plainly: qHTS for Constitutive Androstane Receptor (CAR) Antagonist screened against the NCATS CANVASS Library (AID 1347372).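 Note: cells stimulated with 50 nM CITCO agonist so inhibition reflects antagonism; luciferase from CYP2B6 promoter reporter driven by hCAR in HepG2 cells; series mostly up to about 46 µM.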 In a few lines: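 Cells were seeded and left 4hr to attach, then received compound at 11 concentrations and 50 nM CITCO. Following 24hr incubation, fluorescence viability and luciferase luminescence were read sequentially.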
Sequence of Nuclear receptor subfamily 1 group I member 3 (Homo sapiens) (Q14994 whole entry, looked up): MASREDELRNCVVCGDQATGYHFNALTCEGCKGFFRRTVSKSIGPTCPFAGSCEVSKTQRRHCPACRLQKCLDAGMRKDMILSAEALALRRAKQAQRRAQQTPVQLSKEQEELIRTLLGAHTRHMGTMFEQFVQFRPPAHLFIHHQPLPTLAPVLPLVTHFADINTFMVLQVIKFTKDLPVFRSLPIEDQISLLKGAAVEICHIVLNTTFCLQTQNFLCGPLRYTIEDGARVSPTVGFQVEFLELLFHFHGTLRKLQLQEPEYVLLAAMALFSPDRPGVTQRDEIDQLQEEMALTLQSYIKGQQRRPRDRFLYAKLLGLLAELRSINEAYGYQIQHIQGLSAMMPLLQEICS

The nature of assay [13]: qHTS for Hypoxia signaling pathway (HIF-1) antagonists against the NCATS CANVASS Library (AID 1347374).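 Note: HRE-bla ME-180 cells stimulated with cobalt chloride to stabilize HIF-1alpha; series mostly up to about 38 µM; nearly all actives have a fitted effect of over 60% in size.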 In a few lines: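 Beta-lactamase reporter under HRE control in ME-180 cells; CoCl2 stimulus (60 uM solution as added), compounds 11-pt qHTS, 17 h 37C. CCF4 dye 2 h RT, 460/530 nm emission. CellTiter-Glo viability in same wells.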
Assay [14] in a line: qHTS for H2AX Agonists against the NCATS CANVASS Library (AID 1347378).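 Note: phospho-H2AX S139 level in CHO-K1 lysates by TR-FRET emission ratio.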 In a few lines: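 Signal is the 665/620 nm emission ratio from europium cryptate and d2 antibody pair, rising with S139-phosphorylated H2AX. CHO-K1 cells saw test agents for 3 hr at 37C; detection ran 24 hr at room temperature.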
Assay [15] can be described thus: Cytotoxicity qHTS for assessment of Hepg2 cells membrane integrity screened against the NCATS CANVASS Library (AID 1347387). In a few lines: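 LDH release read by fluorescence (560 nm ex/590 nm em) after CytoTox-ONE addition and 10 min RT; signal tracks lysed cells. HepG2, 2000 cells/well, plated overnight; compound 5 hr, 37C, 5% CO2, final 0.59 nM - 46 uM, 11 points.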

Assay [16] in a line: qHTS for activators of Nrf2/ARE signaling pathway screened against the NCATS CANVASS Library (AID 1347391). Note: nearly all actives have a fitted effect of over 60% in size. A digest of the protocol: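 HepG2 ARE-bla; cpd 11-pt qHTS, 16 h 37C/5% CO2; CCF4 substrate 2 h RT; read ex 405 / em 460 + 530 nm. Viability by CellTiter-Glo luminescence, 30 min RT.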
The nature of assay [17]: qHTS for inhibitors of Wild type Zika virus screened against the NCATS CANVASS Library (AID 1347396).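 Note: ATP luminescence of surviving cells so rescue from viral cell killing; series mostly up to about 46 µM.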 In a few lines:
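Vero 766 (African green monkey) cells, 1000 per well, attached overnight, then compounds were added in an 11-point series before wild-type Zika virus infection. After 72 h at 37C, cell viability was read as CellTiter Glo luminescence.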

The nature of assay [18]: Viability qHTS for inhibitors of the SERCaMP assay screened against the NCATS CANVASS Library (AID 1347400). Note: series mostly up to about 92 µM; nearly all actives have a fitted effect of over 70% in size. A digest of the protocol:
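CellTiter-Glo luminescence readout after 48 h compound exposure (11-pnt qHTS series) of SH-SY5Y-GLuc SERCaMP MJH297 cells seeded at 1000 cells/well; bortezomib positive control.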

Assay [19] in a line: Redox Reaction Profiling qHTS: Assay Interference Panel against the NCATS CANVASS Library (AID 1347401). A digest of the protocol:
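Quantitative HTS over an 11-point series was run in HEPES pH 7.3 with 50 mM NaCl, 200 uM DTT and 5 uM resazurin. Initial and 15-min resorufin fluorescence readings were taken.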

Several values for one entry are separate records, joined by “and”; a condition that tells them apart may be missing. Equal entries are not always repeated. Records with an inconclusive call do not appear. Activity calls are given as the source filed them. Calls come from the whole dose curve; as a rule, active = well fitted curve in the direction sought with a large enough effect; inconclusive = small, poorly fitted or top-dose-only effect, or another doubt; inactive = no such curve, though single readings can be large; an effect the other way counts as inactive or inconclusive.

Turning to `O=C(Nc1ccccc1C(=O)OCc1cc(=O)n2c3c(sc2n1)CCCC3)c1ccc(Cl)cc1`, the Potency entry in [1] was “inactive”.
For `O=C(OCC#CCSc1nnc(-c2cccc3ccccc23)o1)c1sc2ccccc2c1Cl`, the Potency result in assay [1] and in [2] was “inactive” in each case.
In the case of `O=C(COc1ccccc1F)Nc1ccc(C(=O)OCc2cc(=O)n3nc(C4CC4)sc3n2)cc1`, the Potency result in assay [1] and in [2] was “inactive” throughout.
For the molecule `COc1ccc(OC)c(Nc2sc(C(=O)c3ccccc3)c(N)c2S(=O)(=O)c2ccccc2)c1`, the Potency result in [1] and in assay [2] was “inactive” each time.
On to `COC(=O)c1ccccc1NC(=O)CSc1nc(-c2ccccc2)cc(C(F)(F)F)n1`, for which the Potency result in [1] and in assay [2] was “inactive” each time.
In the case of `O=C(Nc1ccccc1C(=O)OCc1cc(=O)n2nc(C3CC3)sc2n1)c1cccc(Cl)c1`, the Potency entry in assay [1] and in assay [2] was “inactive” each time.
For the molecule `CC(C)c1ccc(Nc2sc(C(=O)c3ccccc3)c(N)c2S(=O)(=O)c2ccccc2)cc1`, the Potency result in assay [1] and in assay [2] was “inactive” each time.
Turning to `O=C(Nc1cc(C(=O)Nc2ccc(S(=O)(=O)O)cc2S(=O)(=O)O)cc(C(=O)Nc2ccc(S(=O)(=O)O)cc2S(=O)(=O)O)c1)Nc1cc(C(=O)Nc2ccc(S(=O)(=O)O)cc2S(=O)(=O)O)cc(C(=O)Nc2ccc(S(=O)(=O)O)cc2S(=O)(=O)O)c1`, the Potency in assay [1] is 2.24 µM (active) and 4.47 µM (active). Also, the Potency entry in [2] was “inactive”.
Consider `O=C(O)c1ccc(NC(=O)c2cn(-c3ccccc3)nc2-c2ccc(Br)cc2)cc1`, for which the Potency in assay [1] is 8.91 µM (active).
Consider `COc1ccc(S(=O)(=O)c2c(Nc3ccc(C)cc3)sc(C(=O)c3ccc4c(c3)OCO4)c2N)cc1`, for which the Potency result in assay [1] and in assay [2] was “inactive” each time.
Regarding `COC(=O)c1ccc(C(=O)Nc2ccc(-c3nc4cc(NC(=O)c5ccc(C(=O)OC)cc5)ccc4o3)cc2)cc1`, the Potency result in [1] and in assay [2] was “inactive” throughout.
Regarding `CCOc1ccccc1NC(=O)c1ccc2oc(=O)c(S(=O)(=O)c3ccc(F)cc3)cc2c1`, the Potency entry in assay [1] and in [2] was “inactive” throughout.
As to `O=C(Nc1ccccc1C(=O)OCc1cc(=O)n2c3c(sc2n1)CCCC3)c1ccc(F)cc1`, the Potency result in assay [1] is “inactive”.
For the molecule `O=C(OCc1cc(=O)n2nc(C3CC3)sc2n1)c1ccc(NC(=O)c2ccccc2Cl)cc1`, the Potency in [1] is 50.1 µM (active). The Potency result in assay [2] was “inactive”.
The matching figures for `CC(Oc1ccccc1)C(=O)Nc1ccc(C(=O)OCc2cc(=O)n3nc(C(C)C)sc3n2)cc1` (stereo not given): “inactive” and “inactive”.
Turning to `CCOC(=O)c1ccc(CN(Cc2ccc(F)cc2)S(=O)(=O)c2ccc(F)c(C(=O)Nc3ccccc3C(F)(F)F)c2)cc1`, the Potency entry in [1] and in assay [2] was “inactive” each time.
For the molecule `Cc1csc2nc(COC(=O)c3ccccc3NC(=O)c3ccc(C(C)(C)C)cc3)cc(=O)n12`, the Potency result in assay [1] and in assay [2] was “inactive” in each case.
On to `CC(C)c1nn2c(=O)cc(COC(=O)c3ccccc3NC(=O)c3cccc(Cl)c3)nc2s1`, for which the Potency result in assay [1] and in [2] was “inactive” throughout.
Regarding `O=C(O)c1nc2cc(Cl)c(Cl)cc2[nH]c1=O`, the Potency entry in assay [1] is “inactive”.
Consider `O=C(Nc1ccc(C(=O)OCc2cc(=O)n3nc(C4CC4)sc3n2)cc1)c1ccccc1`, for which the Potency result in [1] and in assay [2] was “inactive” each time.
As to `O=C(O)Cc1cc(I)c(Oc2cc(I)c(O)c(I)c2)c(I)c1`, the Potency result in assay [1] and in assay [2] was “inactive” throughout.
Turning to `CCOC(=O)c1c(-c2ccccc2)csc1NC(=O)c1cc(-c2ccc(Cl)cc2)on1`, the Potency result in assay [1] and in assay [2] was “inactive” throughout.
As for `O=C(Nc1ccccc1C(F)(F)F)c1ccc2oc(=O)c(S(=O)(=O)c3ccc(F)cc3)cc2c1`, the Potency result in assay [1] and in assay [2] was “inactive” throughout.
Consider `O=C(Nc1ccc(C(=O)OCc2cc(=O)n3c4c(sc3n2)CCCC4)cc1)c1ccccc1`, for which the Potency result in assay [1] and in assay [2] was “inactive” throughout.
Take `CCCCc1nn2c(=O)cc(COC(=O)c3ccc(NC(=O)c4cccs4)cc3)nc2s1`: the Potency entry in [1] and in [2] was “inactive” throughout.
Take `COc1ccc(S(=O)(=O)c2c(Nc3cccc(Cl)c3)sc(C(=O)c3ccccc3)c2N)cc1`: the Potency result in assay [1] and in [2] was “inactive” each time.
On to `O=C(COC(=O)c1cccc(NC(=O)c2ccc(Br)cc2)c1)c1ccc(Cl)cc1`, for which the Potency result in assay [1] and in assay [2] was “inactive” in each case.
Regarding `CCOC(=O)c1ccc(NC(=O)c2nc(SCc3ccc(F)cc3)ncc2Cl)cc1`, the Potency result in assay [1] and in assay [2] was “inactive” each time.
`O=C(Nc1cccc(C(=O)OCc2cc(=O)n3c4c(sc3n2)CCCC4)c1)c1cccc(Cl)c1`: the Potency result in assay [1] and in assay [2] was “inactive” throughout.
As for `CCCCOC(=O)c1ccc(NC(=O)c2ccc3c(c2)CCN3S(=O)(=O)c2ccccc2)cc1`, the Potency result in [1] and in assay [2] was “inactive” each time.
`COc1ccc(S(=O)(=O)c2cc(NS(=O)(=O)c3ccc(Cl)cc3)c(C)c(C)c2O)cc1`: the Potency entry in assay [1] and in assay [2] was “inactive” each time.
Regarding `O=C(Nc1cccc(C(=O)OCc2cc(=O)n3nc(C4CC4)sc3n2)c1)c1ccc(F)cc1`, the Potency result in [2] is “inactive”.
For the molecule `CC(=O)Nc1ccc(S(=O)(=O)O)c2cc(S(=O)(=O)O)c(N=Nc3ccc(N=Nc4ccc(S(=O)(=O)O)cc4)c4ccc(S(=O)(=O)O)cc34)c(O)c12`, the Potency in assay [1] is 6.31 µM (active).
For the molecule `Cc1cccc(C)c1-n1c(SCC(=O)Nc2ccc(C(=O)O)cc2)nnc1-c1cccc([S+](=O)([O-])N2CCCC2)c1`, in [2], the Potency result is “inactive”.
Regarding `O=C(Nc1ccccc1C(=O)OCc1cc(=O)n2c3c(sc2n1)CCCC3)c1cccc(Cl)c1`, the Potency entry in [1] and in assay [2] was “inactive” throughout.
As to `C[C@@H]1O[C@H](c2c(O)cc(O)c3c(=O)cc(-c4ccc(O)cc4)oc23)[C@H](O)[C@H](O)[C@H]1O`, the Potency entry in assay [3], in assay [4], in assay [5], in [6], in assay [7] and in assay [8] was “inactive” in each case. Also, the Potency entry in [9], in [10], in assay [11], in assay [12], in [13] and in [14] was “inactive” each time. Besides, the Potency result in [16], in assay [17], in assay [18] and in assay [19] was “inactive” in each case. In addition, the call in assay [15] was inactive.
